The text below walks through data of PubChem BioAssay (EPA / NIEHS).

The target in test [1] is Bile acid receptor (Homo sapiens) (UniProt Q96RI1). Nature of the test: ATG_IR1_CIS: Attagene CIS-FACTORIAL HepG2 Assay for human Nuclear Receptor Subfamily 1 Group H Member 4 (NR1H4), IR1 submotif (AID 2282946). The conditions noted are these: IR1 reporter transcription, actives raise or lower the signal. In a few lines:
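Transient MRTU transfection, HepG2; 24 h dosing; RNA → RT-PCR → 6-FAM primer extension → HpaI digest → capillary electrophoresis fluorescence. Gain/loss of signal fitted relative to DMSO.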

Test [2] can be described thus: ATG_ISRE_CIS: Attagene CIS-FACTORIAL HepG2 Assay for human Interferon Regulatory Factor 1 (IRF1) binding to an Interferon-Stimulated Response Element (ISRE) (AID 2282948). Conditions: HepG2 ISRE cis-reporter (Attagene), mRNA transcription readout; actives raise or lower the signal. In a few lines: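 Transiently transfected HepG2 cells carrying cis-element reporter units, dosed 24 hours. Reporter mRNA quantified by RT-PCR, fluorescent primer extension, HpaI digestion and capillary electrophoresis. Bidirectional fitting relative to DMSO.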

Test [3] is described as follows: ATG_M_32_CIS: Attagene CIS-FACTORIAL HepG2 Assay for M32 Transcription Factor (Internal Marker) (AID 2282949).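 Note: background control marker of the multiplexed CIS panel rather than a real target.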 The conditions noted are these: HepG2 Attagene cis-factorial M32 reporter, mRNA; actives raise or lower the signal. In a few lines:
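Internal background marker read-out: RT-PCR/capillary electrophoresis fluorescence of reporter transcripts from transiently transfected HepG2 cells after 24 h chemical exposure. Activity fitted bidirectionally relative to DMSO negative control.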

Test [4] in a line: ATG_M_06_CIS: Attagene CIS-FACTORIAL HepG2 Assay for M06 Transcription Factor (Internal Marker) (AID 2282950). The conditions noted are these: HepG2 Attagene CIS-FACTORIAL M06 internal marker reporter; actives raise or lower the signal. A digest of the protocol:
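Steps: transfect HepG2 with multiplexed cis-element reporter constructs; dose chemical 24 h; extract RNA with DNase treatment; reverse-transcribe, PCR-amplify, 6-FAM label, HpaI digest; separate fragments by capillary electrophoresis. Activity fitted both directions versus DMSO.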

The target in test [5] is Hypoxia-inducible factor 1-alpha (Homo sapiens) (UniProt Q16665). Nature of the test: ATG_HIF1a_CIS: Attagene CIS-FACTORIAL HepG2 Assay for human Hypoxia Inducible Factor 1 (HIF1A) (AID 2282951). The conditions noted are these: HepG2 Attagene cis-factorial HIF1a reporter transcription; actives raise or lower the signal. A digest of the protocol:
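Measures endogenous transcription-factor activity through cis-regulated reporter mRNA in HepG2. Cells dosed 24 h; transcripts quantified by RT-PCR with 6-FAM-labelled products separated by capillary electrophoresis; DMSO serves as negative control.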

Test [6] addresses Hepatocyte nuclear factor 6 (Homo sapiens) (UniProt Q9UBC0). Nature of the test: ATG_HNF6_CIS: Attagene CIS-FACTORIAL HepG2 Assay for human Hepatocyte Nuclear Factor 6 (HNF6) (AID 2282952). Conditions: HepG2 Attagene cis-factorial HNF6 reporter transcription; actives raise or lower the signal. A digest of the protocol: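 Reporter mRNA induction or loss in HepG2 after 24 h exposure; transient cis-MRTU transfection; fragments quantified by capillary electrophoresis; bidirectional analysis, DMSO as negative control.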

The nature of test [7]: ATG_MRE_CIS: Attagene CIS-FACTORIAL HepG2 Assay for human Metal Responsive Element (MRE) (AID 2282954). The conditions noted are these: HepG2 MRE cis-reporter transcription, Attagene multiplex; actives raise or lower the signal. In a few lines:
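HepG2 cells transiently transfected with multiple cis-element reporter units measure endogenous MTF1-driven transcription. After 24 h compound exposure, reporter mRNA is quantified by RT-PCR with 6-FAM labelling, HpaI digestion and capillary electrophoresis; bidirectional fits versus DMSO.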

Test [8] is described as follows: ATG_PBREM_CIS: Attagene CIS-FACTORIAL HepG2 Assay for human Phenobarbital-responsive Enhancer Module (PBREM) (AID 2282955). Conditions: HepG2 PBREM cis-reporter, Attagene multiplexed transcription; actives raise or lower the signal. In a few lines: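 Fluorescence of labelled reporter cDNA fragments, resolved by capillary electrophoresis, gives mRNA induction in transfected HepG2 cells treated for 24 h; DMSO serves as negative control and baseline.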

In test [9] the target is Paired box protein Pax-6 (Homo sapiens) (UniProt P26367). Nature of the test: ATG_Pax6_CIS: Attagene CIS-FACTORIAL HepG2 Assay for human Paired Box 6 (PAX6) (AID 2282956). The conditions noted are these: HepG2 CIS-FACTORIAL PAX6 reporter transcription, RNA readout; actives raise or lower the signal. A digest of the protocol:
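HepG2 cells transiently transfected with cis-promoter-driven multiplexed reporter units sensing endogenous transcription factor activity; 24 h chemical exposure. Reporter mRNA quantified by RT-PCR, 6-FAM labelling, HpaI digestion and capillary electrophoresis; bidirectional fit versus DMSO baseline.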

Test [10] is described as follows: ATG_PXRE_CIS: Attagene CIS-FACTORIAL HepG2 Assay for human Pregnane X Receptor Element (PXRE) (AID 2282957). Conditions: HepG2 Attagene CIS-FACTORIAL PXRE reporter, mRNA; actives raise or lower the signal. A digest of the protocol:
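Transiently transfected HepG2 cells were dosed and incubated for 24 h. RNA was then isolated, DNase-treated, reverse-transcribed and reporter sequences amplified. Labeled, HpaI-digested fragments were quantified by capillary electrophoresis against DMSO.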

A short description of test [11]: ATG_PPRE_CIS: Attagene CIS-FACTORIAL HepG2 Assay for human Peroxisome Proliferator-activated Response Element (PPRE) (AID 2282958). Conditions: HepG2 PPRE cis-element reporter, Attagene transcription factor profiling; actives raise or lower the signal. A digest of the protocol: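 Cells are first transfected transiently with the multiplexed reporter library, then dosed for 24 h. Total RNA is reverse-transcribed, amplified, fluorescently end-labeled and HpaI-cut before capillary electrophoresis; activity is fitted bidirectionally against DMSO controls.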

Test [12] is described as follows: ATG_Sox_CIS: Attagene CIS-FACTORIAL HepG2 Assay for human SRY-box transcription factor (SOX) (AID 2282960). The conditions noted are these: HepG2 Attagene cis-factorial SOX reporter, mRNA; actives raise or lower the signal. A digest of the protocol:
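Transient MRTU transfection of HepG2; 24 h compound incubation; TriZol RNA, oligo(dT) RT, PCR, 6-FAM primer extension, HpaI cut, CE. Bidirectional fit, DMSO = baseline.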

Test [13] has as its target Transcription factor Sp1 (Homo sapiens) (UniProt P08047). Nature of the test: ATG_Sp1_CIS: Attagene CIS-FACTORIAL HepG2 Assay for human Specificity Protein 1 (Sp1) (AID 2282961). Conditions: HepG2 Sp1 cis-reporter transcription, actives raise or lower the signal. A digest of the protocol:
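Endogenous Sp1 activity was gauged in human liver HepG2 cells bearing transfected reporter units under a cis-regulating promoter. After 24 h dosing, reporter mRNA was quantified by RT-PCR with capillary electrophoresis, and activity fitted bidirectionally versus DMSO.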

The target in test [14] is Signal transducer and activator of transcription 3 (Homo sapiens) (UniProt P40763). Nature of the test: ATG_STAT3_CIS: Attagene CIS-FACTORIAL HepG2 Assay for human Signal Transducer and Activator of Transcription 3 (STAT3) (AID 2282963). Conditions: HepG2, Attagene cis-factorial STAT3 reporter transcription; actives raise or lower the signal. A digest of the protocol: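 HepG2 cells transiently transfected with cis-element-driven multiple reporter transcription units; after 24 h chemical exposure, reporter mRNA measured by RT-PCR, 6-FAM primer-extension labelling, HpaI digestion and capillary electrophoresis. Bidirectional fitting versus DMSO baseline.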

The nature of test [15]: ATG_TA_CIS: Attagene CIS-FACTORIAL HepG2 Assay for human TA Basal Promoter (AID 2282964). Conditions: HepG2 Attagene CIS-factorial TA basal promoter reporter; actives raise or lower the signal. A digest of the protocol:
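Steps: transfect HepG2 with MRTUs; dose 24 h; isolate RNA, DNase-treat, reverse-transcribe; PCR and FAM-label reporter cDNA; digest with HpaI 2h at 37 C; run capillary electrophoresis. Activity fitted both directions against DMSO.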

The nature of test [16]: ATG_TCF_b_cat_CIS: Attagene CIS-FACTORIAL HepG2 Assay for human T-Cell-Factor with beta-catenin (TCF/b-cat) (AID 2282965). The conditions noted are these: HepG2 TCF/beta-catenin cis-reporter transcription, actives raise or lower the signal. A digest of the protocol: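 In this cis-format system, transfected HepG2 cells report endogenous transcription factor activity. Readout after 24 h exposure is reporter transcript abundance from RT-PCR and capillary electrophoresis, analysed for gain or loss of signal versus DMSO.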

In test [17] the target is Heat shock factor protein 1 (Homo sapiens) (UniProt Q00613). Nature of the test: ATG_HSE_CIS: Attagene CIS-FACTORIAL HepG2 Assay for human Heat Shock Transcription Factor 1 (HSE) (AID 2282953). Conditions: HepG2 HSE cis-reporter, Attagene RNA transcription; actives raise or lower the signal. A digest of the protocol: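 Cells were transfected with cis-element-driven reporter constructs, dosed for 24 h, then total RNA was reverse-transcribed and reporter cDNA amplified, FAM-labelled and digested with HpaI. Fragments were resolved by capillary electrophoresis; gain or loss was fitted against DMSO.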

Test [18] is described as follows: ATG_SREBP_CIS: Attagene CIS-FACTORIAL HepG2 Assay for human Sterol Regulatory Element Binding (SREBP) (AID 2282962). Conditions: HepG2 Attagene cis-factorial SREBP reporter, mRNA; actives raise or lower the signal. In a few lines: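 HepG2 cells transiently transfected with multiplexed cis-promoter reporter units sensing endogenous transcription factors; reporter mRNA measured 24 h after dosing by RT-PCR, 6-FAM labeling, HpaI digestion and capillary electrophoresis. Bidirectional fit versus DMSO.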

Test [19] can be described thus: ATG_RORE_CIS: Attagene CIS-FACTORIAL HepG2 Assay for human RAR-related Orphan Receptor Element (RORE) (AID 2282959). Conditions: HepG2 Attagene cis-factorial RORE reporter, mRNA; actives raise or lower the signal. In a few lines:
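Cells were HepG2 carrying transfected cis-regulated reporter constructs, dosed for 24 hours. Total RNA was reverse-transcribed and reporter cDNA amplified, fluorescently labeled and sized by capillary electrophoresis. Activity was fitted bidirectionally relative to DMSO.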

Calls of active or inactive are those of the source. Rule for the calls: active = hit-call score of the fitted dose curve at least 0.9, where 1 is the maximum; inactive = score below 0.9.

Chain of Heat shock factor protein 1 (Homo sapiens) (Q00613 whole entry, looked up, the tested form may be a part): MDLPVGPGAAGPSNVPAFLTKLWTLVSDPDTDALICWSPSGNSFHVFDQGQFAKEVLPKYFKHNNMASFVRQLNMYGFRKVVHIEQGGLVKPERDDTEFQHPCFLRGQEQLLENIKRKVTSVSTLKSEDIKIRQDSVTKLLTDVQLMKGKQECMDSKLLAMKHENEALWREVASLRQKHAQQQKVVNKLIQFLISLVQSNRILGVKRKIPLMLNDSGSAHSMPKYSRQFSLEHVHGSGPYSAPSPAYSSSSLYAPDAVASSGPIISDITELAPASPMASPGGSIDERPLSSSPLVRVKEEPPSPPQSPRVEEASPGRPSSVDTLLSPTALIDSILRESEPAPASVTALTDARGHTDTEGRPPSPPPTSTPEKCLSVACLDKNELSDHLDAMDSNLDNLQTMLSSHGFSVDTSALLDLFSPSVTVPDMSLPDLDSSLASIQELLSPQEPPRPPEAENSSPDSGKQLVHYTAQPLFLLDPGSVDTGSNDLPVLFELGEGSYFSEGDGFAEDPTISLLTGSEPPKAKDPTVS
Chain of Hepatocyte nuclear factor 6 (Homo sapiens) (Q9UBC0 whole entry, looked up, the tested form may be a part): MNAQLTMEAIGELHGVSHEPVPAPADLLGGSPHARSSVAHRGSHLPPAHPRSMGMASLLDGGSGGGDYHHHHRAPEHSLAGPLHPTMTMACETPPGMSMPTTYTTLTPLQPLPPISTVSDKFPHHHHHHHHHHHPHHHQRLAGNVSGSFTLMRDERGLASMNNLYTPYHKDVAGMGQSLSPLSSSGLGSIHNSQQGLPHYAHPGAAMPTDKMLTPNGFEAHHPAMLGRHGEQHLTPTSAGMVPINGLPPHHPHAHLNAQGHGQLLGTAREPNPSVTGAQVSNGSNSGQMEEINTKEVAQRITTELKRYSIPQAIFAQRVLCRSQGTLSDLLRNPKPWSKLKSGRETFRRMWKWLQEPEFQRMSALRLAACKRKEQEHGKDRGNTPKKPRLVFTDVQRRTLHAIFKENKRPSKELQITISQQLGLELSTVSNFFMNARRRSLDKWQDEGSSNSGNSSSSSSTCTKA
Chain of Paired box protein Pax-6 (Homo sapiens) (P26367 whole entry, looked up): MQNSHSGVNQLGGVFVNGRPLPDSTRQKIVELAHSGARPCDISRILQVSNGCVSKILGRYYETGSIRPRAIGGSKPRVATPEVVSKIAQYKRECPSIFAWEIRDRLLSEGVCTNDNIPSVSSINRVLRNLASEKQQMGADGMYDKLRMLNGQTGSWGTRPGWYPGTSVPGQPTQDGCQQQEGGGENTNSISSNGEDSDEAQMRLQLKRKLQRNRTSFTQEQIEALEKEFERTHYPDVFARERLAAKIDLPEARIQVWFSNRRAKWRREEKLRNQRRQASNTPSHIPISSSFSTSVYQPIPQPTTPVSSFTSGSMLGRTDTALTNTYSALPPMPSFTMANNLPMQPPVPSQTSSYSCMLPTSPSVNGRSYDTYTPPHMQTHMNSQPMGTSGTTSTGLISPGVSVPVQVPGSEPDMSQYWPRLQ
Chain of Signal transducer and activator of transcription 3 (Homo sapiens) (P40763 whole entry, looked up): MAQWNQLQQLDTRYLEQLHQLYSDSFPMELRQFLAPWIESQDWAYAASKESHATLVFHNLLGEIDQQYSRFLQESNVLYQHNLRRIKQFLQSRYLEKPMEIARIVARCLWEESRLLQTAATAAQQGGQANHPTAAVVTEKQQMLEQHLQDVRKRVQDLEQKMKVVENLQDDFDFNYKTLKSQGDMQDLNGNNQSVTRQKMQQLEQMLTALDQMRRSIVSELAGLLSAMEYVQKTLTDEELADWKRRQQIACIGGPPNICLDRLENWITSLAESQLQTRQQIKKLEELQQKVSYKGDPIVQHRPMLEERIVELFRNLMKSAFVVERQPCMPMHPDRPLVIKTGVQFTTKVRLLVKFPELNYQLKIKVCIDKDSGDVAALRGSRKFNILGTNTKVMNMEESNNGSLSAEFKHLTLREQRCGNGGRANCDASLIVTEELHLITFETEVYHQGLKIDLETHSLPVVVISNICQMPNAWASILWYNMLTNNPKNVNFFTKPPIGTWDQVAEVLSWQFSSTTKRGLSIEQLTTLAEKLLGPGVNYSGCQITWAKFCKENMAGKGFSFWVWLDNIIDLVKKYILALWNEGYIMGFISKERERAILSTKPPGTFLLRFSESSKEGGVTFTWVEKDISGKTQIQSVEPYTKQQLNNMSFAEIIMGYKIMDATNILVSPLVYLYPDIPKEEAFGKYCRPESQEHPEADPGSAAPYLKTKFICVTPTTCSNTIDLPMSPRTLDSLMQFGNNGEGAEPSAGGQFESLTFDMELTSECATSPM
Chain of Hypoxia-inducible factor 1-alpha (Homo sapiens) (Q16665 whole entry, looked up): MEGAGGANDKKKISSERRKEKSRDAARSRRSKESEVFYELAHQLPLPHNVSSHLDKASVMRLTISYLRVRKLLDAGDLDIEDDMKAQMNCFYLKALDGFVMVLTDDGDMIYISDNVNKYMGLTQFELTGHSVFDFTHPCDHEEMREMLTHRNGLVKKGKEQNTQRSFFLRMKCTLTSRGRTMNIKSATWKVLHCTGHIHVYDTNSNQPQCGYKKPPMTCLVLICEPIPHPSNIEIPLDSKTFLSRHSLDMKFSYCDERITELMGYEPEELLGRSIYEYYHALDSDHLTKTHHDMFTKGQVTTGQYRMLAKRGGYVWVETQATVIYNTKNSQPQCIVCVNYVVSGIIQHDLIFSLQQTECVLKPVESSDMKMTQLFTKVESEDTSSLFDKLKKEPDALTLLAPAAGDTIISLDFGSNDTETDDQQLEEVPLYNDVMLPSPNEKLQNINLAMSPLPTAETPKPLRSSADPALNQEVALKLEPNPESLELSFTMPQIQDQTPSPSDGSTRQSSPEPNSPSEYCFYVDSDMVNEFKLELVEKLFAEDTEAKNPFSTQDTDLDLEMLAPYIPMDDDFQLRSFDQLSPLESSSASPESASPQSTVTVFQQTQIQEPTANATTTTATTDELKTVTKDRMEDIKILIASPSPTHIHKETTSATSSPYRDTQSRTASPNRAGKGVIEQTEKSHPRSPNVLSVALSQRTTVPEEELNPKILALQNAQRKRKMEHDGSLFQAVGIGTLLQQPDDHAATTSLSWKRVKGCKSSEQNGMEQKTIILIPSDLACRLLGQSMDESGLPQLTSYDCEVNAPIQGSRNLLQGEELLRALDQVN
Chain of Transcription factor Sp1 (Homo sapiens) (P08047 whole entry, looked up): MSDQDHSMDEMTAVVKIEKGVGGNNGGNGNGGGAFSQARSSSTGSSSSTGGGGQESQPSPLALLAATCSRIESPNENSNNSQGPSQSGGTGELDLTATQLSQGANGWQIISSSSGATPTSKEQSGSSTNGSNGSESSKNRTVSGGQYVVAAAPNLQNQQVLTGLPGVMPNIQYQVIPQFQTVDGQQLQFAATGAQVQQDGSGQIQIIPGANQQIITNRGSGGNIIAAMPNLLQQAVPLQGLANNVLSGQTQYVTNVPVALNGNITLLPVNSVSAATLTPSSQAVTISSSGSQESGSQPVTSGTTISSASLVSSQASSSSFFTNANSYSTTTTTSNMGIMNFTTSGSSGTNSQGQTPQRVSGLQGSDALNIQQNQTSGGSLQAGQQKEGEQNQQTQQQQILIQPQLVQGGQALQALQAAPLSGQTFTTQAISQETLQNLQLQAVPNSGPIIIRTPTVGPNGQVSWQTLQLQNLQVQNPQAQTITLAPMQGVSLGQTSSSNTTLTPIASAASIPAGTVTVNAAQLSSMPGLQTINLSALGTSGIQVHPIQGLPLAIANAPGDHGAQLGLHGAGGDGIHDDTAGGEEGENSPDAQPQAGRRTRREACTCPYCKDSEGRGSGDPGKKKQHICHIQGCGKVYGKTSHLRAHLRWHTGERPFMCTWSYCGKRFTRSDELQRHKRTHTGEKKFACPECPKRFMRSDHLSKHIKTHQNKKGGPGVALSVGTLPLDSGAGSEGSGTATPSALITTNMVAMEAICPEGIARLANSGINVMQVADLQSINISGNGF
Chain of Bile acid receptor (Homo sapiens) (Q96RI1 whole entry, looked up): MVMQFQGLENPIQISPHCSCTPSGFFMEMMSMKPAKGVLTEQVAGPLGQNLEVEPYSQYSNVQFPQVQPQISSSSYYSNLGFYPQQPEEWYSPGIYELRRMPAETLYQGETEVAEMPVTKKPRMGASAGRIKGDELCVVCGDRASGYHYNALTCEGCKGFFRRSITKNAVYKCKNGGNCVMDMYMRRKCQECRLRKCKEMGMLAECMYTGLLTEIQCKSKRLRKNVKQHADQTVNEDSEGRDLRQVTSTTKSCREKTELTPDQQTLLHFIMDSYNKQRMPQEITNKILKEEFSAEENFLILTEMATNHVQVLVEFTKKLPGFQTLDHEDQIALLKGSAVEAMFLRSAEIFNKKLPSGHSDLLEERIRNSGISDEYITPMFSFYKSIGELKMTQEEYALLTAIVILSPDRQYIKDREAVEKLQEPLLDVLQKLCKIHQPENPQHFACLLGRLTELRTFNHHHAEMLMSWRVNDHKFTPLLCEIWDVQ

For `CC(C)CCOC(=O)c1ccccc1`, the outcome in test [1], in test [2], in test [3], in [4], in [5] and in test [6] was inactive. Moreover, the call in test [7], in test [8], in test [9], in test [10], in test [11] and in test [12] was inactive. Further, the outcome in [13], in [14], in test [15] and in test [16] was inactive.

A word on the AC50: it is the concentration at which the activity in the assay is half-maximal. In the case of `CC(C)C(OC(=O)c1ccccc1)C(C)(C)COC(=O)c1ccccc1` (stereo unspecified), the molecule was called inactive in test [1], in test [2], in test [3], in [4], in [5] and in test [6]. The call in [17], in test [7], in test [9], in test [11], in test [12] and in test [13] was inactive. The molecule was called inactive in [18], in test [14], in test [15] and in test [16]. Besides, the AC50 in test [10] was 1.27 µM (active).

`CC[N+](C)(CC)CC`: the outcome in [1], in test [2], in [3], in [5], in test [6] and in [17] was inactive. For the same molecule, the molecule was called inactive in test [7], in test [8], in test [10], in [12], in test [13] and in test [18]. In addition, the outcome in [14], in test [15] and in test [16] was inactive.

Turning to `C[N+](C)(C)CCCCCC[N+](C)(C)C`, the result in test [1], in test [2], in test [3], in [4], in test [6] and in [7] was inactive. Besides, the molecule was classed as inactive in test [9], in test [10], in test [11], in [19], in test [12] and in [13]. The call in test [18], in [14], in test [15] and in test [16] was inactive.

With `CCC(Cl)C(Cl)C(Cl)CC(Cl)C(Cl)C(C)Cl` (stereo unspecified), the concentration at half-maximal activity (AC50) in test [1] is 10.5 µM (active); in test [7], 74 µM (active); in [10] it was 0.885 µM (active). The molecule was classed as inactive in test [2], in [3], in test [4], in test [6], in [17] and in test [9]. Besides, the call in [11], in test [19], in test [12], in [13], in [18] and in test [14] was inactive. Moreover, the outcome in test [15] and in [16] was inactive.

As to `CCCCCCCCCCCCN1CCCCCC1=O`, the result in test [1], in test [2], in test [3], in test [4], in test [5] and in test [6] was inactive. In addition, the call in test [7], in test [9], in test [11], in test [12], in test [13] and in test [18] was inactive. Besides, the molecule was called inactive in [14], in test [15] and in [16]. Also, the AC50 was 9.68 µM (active) in [8] and 1.46 µM (active) in test [10].

For the molecule `C[Si](C)(C)O[Si](C)(C)C`, the call in [1], in test [2], in test [3], in test [4], in test [5] and in test [6] was inactive. The molecule was called inactive in test [17], in test [7], in test [9], in test [10], in [11] and in test [19]. For the same molecule, the result in test [12], in test [13], in [18], in test [14], in test [15] and in test [16] was inactive.
